Source: PubChem BioAssay (NCATS)
Inconclusive results are not listed. A call without a number means that no potency is given here. Activity calls are given as the source filed them. Unless noted, calls come from the whole dose curve; as a rule, active = well fitted curve in the direction sought with a large enough effect; inconclusive = small, poorly fitted or top-dose-only effect, or another doubt; inactive = no such curve, though single readings can be large; an effect the other way counts as inactive or inconclusive.

Experiments:
[1] = molecular target: Aldehyde dehydrogenase, mitochondrial (Homo sapiens) (UniProt P05091); assay: qHTS for Inhibitors of the Aldehyde Dehydrogenase Family (ALDH2) Confirmatory screens (AID 2061303; active = well fitted inhibition curve with a large enough effect; title and protocol of this record describe different tests; note: nearly all actives have a fitted effect of over 45% in size; note: potency is the fitted concentration of half-maximal effect)
[2] = qHTS for Inhibitors of the Aldehyde Dehydrogenase Family (ALDH1A2, ALDH1A3, ALDH2, ALDH3A1) (AID 2061307); note: nearly all actives have a fitted effect of over 50% in size; for potency: test system not described further here; potency is the fitted concentration of half-maximal effect
[3] = molecular target: Aldehyde dehydrogenase, mitochondrial (Homo sapiens) (UniProt P05091); assay: qHTS for Inhibitors of the Aldehyde Dehydrogenase Family (ALDH2) Primary screen (AID 2061308); note: nearly all actives have a fitted effect of over 55% in size
[4] = molecular target: Retinaldehyde dehydrogenase 3 (Homo sapiens) (UniProt P47895); assay: qHTS for Inhibitors of the Aldehyde Dehydrogenase Family (ALDH1A3) Confirmatory screens (AID 2061311); note: nearly all actives have a fitted effect of over 60% in size; note: potency is the fitted concentration of half-maximal effect
[5] = molecular target: Retinaldehyde dehydrogenase 3 (Homo sapiens) (UniProt P47895); assay: qHTS for Inhibitors of the Aldehyde Dehydrogenase Family (ALDH1A3) Primary screen (AID 2061315)
[6] = molecular target: Aldehyde dehydrogenase 1A1 (Homo sapiens) (UniProt P00352); assay: qHTS for Inhibitors of the Aldehyde Dehydrogenase Family (ALDH1A1) Confirmatory screens (AID 2061316); note: nearly all actives have a fitted effect of over 65% in size; note: potency is the fitted concentration of half-maximal effect
[7] = molecular target: Retinal dehydrogenase 2 (Homo sapiens) (UniProt O94788); assay: qHTS for Inhibitors of the Aldehyde Dehydrogenase Family (ALDH1A2) Confirmation screens (AID 2061314); note: potency is the fitted concentration of half-maximal effect; nearly all actives have a fitted effect of over 65% in size

SMILES	Potency [1]	Potency [2]	Potency [3]	Potency [4]	Potency [5]	Potency [6]	Potency [7]
N#Cc1nc(Nc2cccc(Br)c2)nc(NC2CCCC2)n1	inactive	10.1 µM (active)	inactive	inactive	inactive	–	–
O=C(NC1CCCc2c1cnn2-c1ccc(F)cc1F)c1ccc(C(=O)c2ccccc2)cc1 (stereo not drawn)	inactive	inactive	inactive	inactive	inactive	–	–
NC(=O)c1cccc(-c2cc(OC(=O)NC3CCCCC3)ccc2O)c1	inactive	10.1 µM (active)	inactive	inactive	inactive	–	–
COc1ccc(OC)c(-c2nnc3n2N=C(c2ccc(OC)c(OCC4CC4)c2)CS3)c1	inactive	inactive	inactive	inactive	inactive	2.25 µM (active)	–
Oc1cccc2cc(C3CC3)cnc12	inactive	0.634 µM (active)	inactive	31.6 µM (active)	inactive	–	–
CC(C)(C)CNc1nc(C#N)nc(Nc2ccccc2)n1	inactive	12.7 µM (active)	inactive	inactive	inactive	–	–
O=C(Nc1ccc2c(c1)CCC2)Nc1nnc(-c2ccncc2)s1	inactive	inactive	inactive	inactive	inactive	–	–
CCOC(=O)c1cccc(-n2cccc2/C=C2\NC(=O)N(CC(=O)O)C2=O)c1	inactive	inactive	inactive	inactive	inactive	–	–
CNc1oc(-c2cccc(-c3ccccc3)c2)nc1C#N	15.8 µM (active)	17.8 µM (active)	inactive	25.1 µM (active)	inactive	inactive	–
Oc1ccc(Oc2ccccc2F)c2cccnc12	4.49 µM (active)	17 µM (active)	inactive	2.01 µM (active)	–	5.04 µM (active)	2.01 µM (active)
